PubChem BioAssay (NCI)
This is part of a sample that, as a whole, favours compounds with a hit. Of some 79,000 tested, about 15% had one in any assay. Values without a mark were called inactive. Activity calls are given as the source filed them. Cut-off read from the data, not from the text of the source: active = growth inhibition above about 70%; inactive = the rest.

assay: NCI Yeast Anticancer Drug Screen. Data for the rad50 strain (AID 155);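 note: 0% = growth of vehicle-only cultures of the same strain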; conditions: S. cerevisiae rad50 strain growth inhibition; at 50.0 µM; active compounds read high
Method in brief: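 Growth of the mutant yeast was measured after compound exposure and referenced to vehicle-treated cultures.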

| Structure (SMILES) | growth inhibition |
| --- | --- |
| [Cl][Cu][Cl].c1ccc2c(c1)Sc1ccccc1[N+]2=c1ccc2nc3ccccc3sc-2c1 | 26.1% |
| CC1c2ccccc2-c2ccccc21 | 10.2% |
| Cc1nc2ccccc2c(=O)n1C | -7.5% |
| CC(=O)OCC(=O)C1(C)CCC2(C)CCC3(C)C(=CC(=O)C4C5(C)CCC(=O)C(C)(C)C5CCC43C)C2C1 (configuration not stated) | -2.95% |
| CC(=O)OC(C)c1cc2c(s1)C(=O)c1sccc1C2=O (configuration not stated) | 88.6% (active) |
| O=[N+]([O-])c1ccc2c(c1)nc(-c1ccccn1)n2CCc1ccncc1 | 95.2% (active) |
| COc1ccc2c(c1)s/c(=N/N)n2CCCS(=O)(=O)O | 5.5% |
| NC(Cc1ccc(O)cc1)C(=O)OCc1ccccc1 (configuration not stated) | -6.45% |
| N#CSCC(=O)CCC(=O)O | -2.75% |
| Brc1ccc(C2NC(c3ccccc3)c3c(ccc4ccccc34)O2)cc1 (configuration not stated) | 90% (active) |
| CCN(CC)C(=O)c1cncc(C(N)=O)c1 | 4.85% |
| Cc1ccc(/C=C/c2cc(/C=C/c3ccc(C)cc3)c([N+](=O)[O-])cc2[N+](=O)[O-])cc1 | 23.2% |
| Oc1ccc(Cl)cc1/C=N\N=C\c1cc(Cl)ccc1O | -50.3% |
| Cc1nc(=S)c2cnn(-c3ccccc3)c2[nH]1 | -15.4% |
| C=CCN(CC=C)C(=S)NC(=O)c1ccccc1 | 17.8% |
| O=CNC(Cc1cnc[nH]1)C(=O)O (configuration not stated) | -14.4% |
| CC(=O)Oc1ccc2ccccc2c1CN(C(C)=O)c1ccc(C)cc1 | -7.45% |
